# A selection: hits, their analogues and other compounds. The true share with any hit is near 2.5%.
# Cruzain inh Det – blocks cruzain activity in presence of Triton detergent | purified cruzain, Z-FR-AMC fluorescence, 0.01% Triton | Potency, µM, inactives show max response, negative = inhibition, usual class: inhibitors | hit rate 0.43% among 200,000 | AID 1478;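 note: plate controls were neutral wells for no effect and buffer without enzyme for full effect; nearly all actives have a fitted effect of over 40% in size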
# Target sequence (P25779 123-467 limits assumed): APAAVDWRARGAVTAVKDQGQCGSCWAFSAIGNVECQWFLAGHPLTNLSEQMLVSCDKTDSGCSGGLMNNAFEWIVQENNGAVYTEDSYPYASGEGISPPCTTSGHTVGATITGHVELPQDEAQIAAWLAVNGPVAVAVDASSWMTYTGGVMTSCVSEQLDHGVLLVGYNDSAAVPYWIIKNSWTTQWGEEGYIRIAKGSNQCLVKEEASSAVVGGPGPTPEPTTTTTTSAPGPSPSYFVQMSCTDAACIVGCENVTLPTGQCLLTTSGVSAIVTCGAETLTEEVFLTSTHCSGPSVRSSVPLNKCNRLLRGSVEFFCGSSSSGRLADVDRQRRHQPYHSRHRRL
#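 Purified cruzain (1.5 nM final) was preincubated with compounds for 15 min at room temperature in 100 mM sodium acetate pH 5.5, 5 mM DTT, 0.01% Triton X-100. Reaction started with 2 uM Z-FR-AMC; AMC fluorescence change over 60 s gave activity.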
# Cruzain inh noDet – cruzain (T. cruzi) inhibition without detergent | AID 1476 | P25779 | hit rate 2.3% among 200,000 | purified cruzain, Z-FR-AMC fluorescence, no detergent | Potency, µM, inactives show max response, negative = inhibition, actives largely listed as inhibitors;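 note: plate controls were enzyme without inhibitor for no effect and buffer without enzyme for full effect; nearly all actives have a fitted effect of over 40% in size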
#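 Detergent-free condition (0.00005% Triton X-100) in acetate buffer pH 5.5 with DTT. 1.5 nM enzyme and compound were pre-mixed 15 min, then 2 uM Z-FR-AMC substrate added; reaction progress from fluorescence change between first and third reads (60 s).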
# Numbers without * were called inactive; ? = inconclusive; ! = a repeat was not active. Calls come from the whole dose curve; as a rule, active = well fitted curve in the direction sought with a large enough effect; inconclusive = small, poorly fitted or top-dose-only effect, or another doubt; inactive = no such curve, though single readings can be large; an effect the other way counts as inactive or inconclusive. Potency is the fitted concentration of half-maximal effect.
SMILES,Cruzain inh Det,Cruzain inh noDet
O=C(CSc1nc2ccccc2s1)N1c2ccccc2Sc2ccc(C(F)(F)F)cc21,5%,10µM*
CC[C@H](C)[C@@H](NC(=O)O[C@@H]1C(=O)c2ccc(OC)cc2O[C@H]1c1ccc2c(c1)OCO2)C(=O)OC,-3%,0%
CN1CCN(c2nc(C#N)cc(-c3ccccc3)n2)CC1,-22%,?
Cc1ccc(Cl)cc1N1CCN(CCCNc2ncnc3onc(-c4ccc(F)cc4)c23)CC1,0%,-1%
O=c1cc(/N=C/c2coc3c(ccc4ccccc43)c2=O)[nH]c(=S)[nH]1,-6%,7.9µM*
C=CCn1c(-c2cccc(Cl)c2)n[nH]c1=S,-6%,12%
CCN(CC)S(=O)(=O)c1ccc(Cl)c(NC(=O)COC(=O)c2cc(-c3ccccc3Cl)nc3ccccc23)c1,-4%,10µM*
COc1ccc(C(=O)O)cc1Nc1nc2ccc(C)cc2n2cnnc12,-2%,0%
COc1ccc(-c2nc(C)c(CCNC(=O)C(=O)Nc3ccccc3C#N)s2)cc1OC,-1%,-9%
COC(=O)c1sc2cccc(F)c2c1S(=O)(=O)N1CCN(c2ccc(C)cc2C)CC1,-6%,?
COc1ccc(C)cc1NC(=O)CCS(=O)(=O)c1cc2c3c(c1)CCN3C(=O)CC2,-15%,2%
Cc1ccc(S(=O)(=O)/C(=C/Cl)NC(=O)c2ccccc2)cc1,22µM*,25µM*
Cc1ccc(CNC(=O)C(=O)Nc2c3c(nn2-c2ccccc2)CSC3)cc1,0%,?
Cc1ccc(NC(=O)CN2C(=O)c3ccccc3Sc3ccc(C(=O)N4CCOCC4)cc32)cc1F,0%,6%
CC(=O)c1ccc2c(c1)C1C(Cl)C(Sc3ccccc3[N+](=O)[O-])CC1C(c1ccccc1[N+](=O)[O-])N2 (centres undefined),-11%,3.2µM*
CC(c1ccccc1)N1CCn2c(nc3cc(NC(=O)c4cccs4)ccc32)C1 (centres undefined),-4%,32µM*
COc1cccc(Nc2ncc3nc(C)c(=O)n(CCc4ccccc4)c3n2)c1,-8%,21%
Cc1cccc(N2CCN(S(=O)(=O)c3ccc(F)c(C(=O)Nc4cccc(Cl)c4C)c3)CC2C)c1 (centres undefined),1%,13µM*
COc1cccc(-c2cc3nc(-c4ccccc4)cc(N4CCC5(CC4)OCCO5)n3n2)c1,28µM*,-14%
O=C(COC(=O)C(Cc1c[nH]c2ccccc12)NC(=O)c1ccc(Cl)cc1)c1ccc(Cl)cc1 (centres undefined),-2%,?
O=C(Cc1coc2ccc3ccccc3c12)N1CCc2ccccc21,3%,13µM*
COc1ccc(CCNC(=O)CCCCn2c(=O)c3ccccc3n(Cc3cc(C)ccc3C)c2=O)cc1OC,-3%,-11%
NC(=S)NCCCC(N)C(=O)O (centres undefined),10%,7%
COc1cc2c(cc1NC(=O)COc1cc(C)cc(C)c1)oc1ccccc12,0%,5%
Cc1ccc2c(c1)C(CCN)C(=O)N2Cc1ccccc1 (centres undefined),1%,8%
SMILES,Cruzain inh Det,Cruzain inh noDet
CCOC(=O)c1ccc(N2C(=O)c3[nH]nc(-c4ccc(C)cc4)c3C2c2cccs2)cc1 (centres undefined),-1%,?
COc1cc2ccc(=O)oc2cc1O,25µM*!,32µM*
Cc1cc(C(=O)NCC(=O)OCC(=O)Nc2ccc(OC(F)F)cc2)ccc1[N+](=O)[O-],11µM*,10µM*
COc1cccc(OCc2nnc(SCC(=O)N3c4ccccc4Sc4ccc(Cl)cc43)o2)c1,-4%,?
COc1cc(NC(=O)Cn2ccn(-c3cc(C)cc(C)c3)c(=O)c2=O)cc(OC)c1,-8%,-15%
COc1cccc(Nc2nc(-c3cccc(N4C(=O)c5ccccc5C4=O)c3)cs2)c1,6%,7.9µM*
CC(=O)Oc1ccc(C(=O)[C@H]2[C@H]3C(=O)N(c4ccccc4)C(=O)[C@H]3[C@@H]3C=CC=NN32)cc1,0%,19%
CCOC(=O)Cn1c(-c2nonc2NC(=O)c2ccccc2F)nc2ccccc21,-2%,25µM*
Cc1[nH]n(-c2ncc(-c3ccccc3)s2)c(=O)c1C(c1ccc(Br)cc1)C(C#N)C#N (centres undefined),?,13µM*
CCN(CC)CCSc1nnc2c3cc(F)ccc3n(C)c2n1,16µM*,13µM*
CCOC(=O)c1c(NC(=O)COC(=O)Cn2cnc3ccccc32)sc(C)c1C,3%,-3%
CC(=O)Nc1ccc(-c2cc(C(=O)O)c3c(-c4ccccc4)[nH]nc3n2)cc1,-13%,-18%
Cc1cc(C)cc(-n2ccnc2SCC(=O)Nc2nnc(C)s2)c1,0%,-2%
COc1ccc(Cn2c(CCC(=O)Nc3ccc(C)cc3C)nc3cccnc32)cc1,1%,19%
N#Cc1ccccc1NC(=O)C(=O)NCC(c1ccc2c(c1)OCO2)N1CCOCC1 (centres undefined),-1%,-3%
O=C(COC(=O)/C=C/c1cccc(C(F)(F)F)c1)Nc1cccc2ccccc12,3%,?
O=C(/C=C/c1cccs1)N1CCN(c2ccccc2F)CC1,-6%,-6%
O=C(NCc1cccc(F)c1)c1ccc(N2C(=O)Cn3c(cc4sccc43)C2=O)cc1,-7%,25µM*
CC(C)Cc1nn2c(=O)cc(COC(=O)c3ccc(NC(=O)C4CCCCC4)cc3)nc2s1,1%,-1%
C/C(=N\NC(=S)NCCc1ccccc1)c1ccc(C#N)cc1,-6%,10µM*
O=C(CN1C(=O)S/C(=C\c2ccc(Cl)cc2)C1=O)NNC(=O)c1ccccc1O,-6%,20µM*
CCOc1ccc(N2C(=O)CC(Sc3ncccn3)C2=O)cc1 (centres undefined),-1%,-2%
O=C(CNc1ccccc1)N/N=C/c1ccc([N+](=O)[O-])cc1,-4%,-1%
ONC(=Nc1ccc(Cl)cc1)c1ccc(Cl)cc1,-7%,-6%
Fc1ccc(Cn2c(-c3cccc(Br)c3)nc3ccccc32)cc1,-6%,9%
SMILES,Cruzain inh Det,Cruzain inh noDet
CC(=O)Nc1nonc1-c1nnc(SCC(=O)Nc2c(C)cccc2C)n1-c1ccccc1,-1%,12%
O=C(CSc1nnc(-c2ccco2)o1)c1ccccc1,-7%,16µM*
O=C(CSC(=S)N1CCCCC1)Nc1nc(-c2ccccc2)c(-c2ccccc2)o1,1%,?
N#C/C(=C\c1ccc(-c2ccc([N+](=O)[O-])cc2Br)o1)C(=O)N1CCN(c2ccccc2)CC1,-4%,13µM*
COc1ccc(-c2nc3c4ccccc4n(CC(=O)N4CCN(c5ccc(F)cc5)CC4)c(=O)n3n2)cc1,7%,12%
Fc1ccccc1C1=NC(c2ccc(C(F)(F)F)cc2)=Nc2ccccc2N1,-11%,-26%
O=C(CN1CCN(c2nc(-c3ccc(F)cc3)cs2)CC1)Nc1ccc2c(c1)OCO2,-5%,25µM*
O=C(O)c1cc2ccccc2c(Cc2cc3ccccc3c(C(=O)O)c2O)c1O (tested in a mixture with another compound),-10%,-5%
COc1cccc(Nc2nc(NCC3CCCO3)c3ccccc3n2)c1 (centres undefined),14µM*,13µM*
CCN(CCN(C)C)C(=O)Cn1ncc2c([nH]c3ccc(C)cc32)c1=O,-3%,6%
Cc1ccc(C(=O)NCC(=O)OCC(=O)Nc2ccc(Cl)cc2C(F)(F)F)cc1C,14µM*,?
Cc1ccc(NC(=O)Cn2c(=O)c(C(F)(F)F)nc3ccccc32)cc1C,2%,-3%
Cc1ccc(N2C(=O)C(Cl)=C(N3CCOCC3)C2=O)cc1Cl,7.1µM*,7.9µM*
O=[N+]([O-])c1ccc(N2CCNCC2)cc1NC1CC1,-6%,1%
Cc1nnsc1C(=O)Oc1ccccc1Cl,-2%,-7%
CC(=O)Nc1c2c(nn1-c1ccc(C)cc1C)CSC2,-2%,2%
CC(=O)N1CCc2nc3sc(C(=O)c4ccc(F)cc4)c(N)c3c(C(F)(F)F)c2C1,-10%,?
Cc1csc(NC(=O)Nc2ccc(Cl)cc2)n1,0%,?

# Screening results from PubChem BioAssay.
